Results on 40 compounds are retold here after PubChem BioAssay (NCI).

SMILES strings stand for the structures. About 83,000 compounds went through this panel and 20% of them were active in at least one assay; those are over-represented in the sample as a whole.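 Percent growth is the endpoint: 0 to 100 indicates growth inhibition (40 means 60% inhibition), 0 means no net growth, and negative values indicate cell death.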 Unmarked numbers belong to inactive results. Calls of active or inactive are those of the source. The calls were made as follows: active = growth percent below 10; inactive = the rest.

This assay deals with HL-60(TB) leukemia. Kind of assay: NCI-60 one-dose screen, 48 h (100 = growth as untreated, 0 = no growth, -100 = all killed). As to conditions: 10 µM unless noted.
Take `CCCCCCCC(=O)SCC/C=C/[C@@H]1CC(=O)NCc2nc(cs2)C2=N[C@@](C)(CS2)C(=O)N[C@@H](C(C)C)C(=O)N1`: the growth was 8.7% (active).

On to `C#CCOC(=O)[C@]1(C)CCC[C@]2(C)[C@H]3C[C@H]4C(C(C)C)=C[C@]3(CC[C@H]21)[C@@H]1C(=O)CCC(=O)[C@@H]14`, for which the growth is 64.7%.

As for `COc1ccc(-c2cc(-c3cccc(Cl)c3)c(C#N)c(=O)[nH]2)c(OC)c1`, the growth is 95.6%.

In the case of `CCc1cnc2ccccc2c1/C=C/c1ccc(N(C)C)cc1`, the growth was 12.9%.

Regarding `COc1ccc(C2=C(CN)C(O)NC(=NCC(=O)c3ccc4ccccc4c3)N2)cc1` (stereo not given), the growth was 97.9%.

For `CC1=C(CCCOC(=O)NCCCl)C2=C(C)C3(CC3)[C@@](C)(O)C(=O)C2=C1`, the growth was 44.7%.

Take `Nc1n[nH]c2ccc([C@@H]3Nc4ccc5[nH]ncc5c4[C@H]4C5C=CC(C5)[C@@H]34)cc12` (stereo not given in full): the growth was -24.9% (active).

For the compound `COc1ccc2[nH]c(O)c(/C=c3/ccc4c(c3)N=C(c3ccc(F)cc3)N=4)c2c1`, the growth was 99.9%.

For `O=C1NC(SCc2ccc(F)cc2)=N/C1=C/c1cccc(OCc2ccc(Cl)cc2)c1`, the growth is 61.5%.

For the compound `O=C1/C(=C\c2ccc(Br)o2)SC(=S)N1CCc1ccc(O)cc1`, the growth is 42.2%.

With `CC(CO)(CO)C(=O)O`, the growth is 108%.

Take `C=CCn1c(C)nc2ccc(Nc3nc(Nc4ccc5nc(C)n(CC=C)c5c4)c4ccccc4n3)cc21`: the growth was -63.2% (active).

On to `CC(N)C(=O)NNc1n[nH]c(=S)n1N` (stereo not given), for which the growth is 101%.

For the compound `Cc1ccc(CS/C(=C\c2ccc([N+](=O)[O-])cc2)C(=O)c2ccc(F)cc2)cc1`, the growth is 30.4%.

For `CCn1cnc(C[C@H](NC(=O)[C@@H](NC(=O)Nc2cc(C(F)(F)F)cc(C(F)(F)F)c2)C(C)C)C(=O)OC)c1`, the growth is -75.7% [100 µM] (active).

Take `CCOc1ccc2c(c1)/C(=C\C=C\C1CC(C)C3CC(OCC)CCC3N1CC)CC(C)N2CC` (stereo not given): the growth was -35.7% (active).

Regarding `O=C(Nc1cccc(-n2cc(-c3ccncc3)c(-c3ccc(Cl)c(O)c3)n2)c1)c1ccccc1`, the growth was 167%.

As to `O=C(Cn1cc(COc2ncnc3c2cnn3-c2ccccc2)nn1)Nc1ccccn1`, the growth is 105%.

For the compound `COc1cc(/C=C/c2ccc3c(Br)cc(Br)c(O)c3n2)ccc1O`, the growth was -47.3% (active).

As to `CCN(CC)CCCC(C)NCc1ccccc1` (stereo not given), the growth is 105%.

In the case of `COc1cccc2cc(-c3cc4ccccc4[nH]3)/c(=N/C(=S)Nc3ccc(C)cc3)oc12`, the growth is 98.1%.

`CN(Cc1ccccc1)c1nc(Cl)c(C2CC(c3ccc4c(c3)OCO4)=NN2c2cc(Cl)cc(Cl)c2)s1` (stereo not given): the growth is 105%.

As to `O=c1[nH]c(CN2CCN(c3cccc(Cl)c3)CC2)nc2cc(Cl)ccc12`, the growth is 116%.

Regarding `CCNC(=O)c1[nH]cc(-c2ccc(OC)cc2)c1-c1cc(OC)cc(OC)c1`, the growth is 82.1%.

`C=C1C(=O)O[C@H]2[C@H]1CC/C(COC(=O)NCCc1cccc(OC)c1)=C\CC[C@@]1(C)O[C@@H]21`: the growth was 6.53% (active).

In the case of `O=C1c2ccccc2C(=O)c2c(NCCN=Cc3ccccc3O)cccc21`, the growth was 44%.

In the case of `COc1ccc(-n2cc(-c3cc(OC)c(OC)c(OC)c3)n(C(C)=O)c2=O)cc1`, the growth is 126%.

For `Nc1ccc2[nH]c(-c3ccccc3)cc(=O)c2c1`, the growth was 88.2%.

As for `c1ccc2[nH]c(SSc3nc4ncncc4[nH]3)nc2c1`, the growth is 17.1%.

In the case of `COc1ccc(/C=C/C(=O)c2ccc3cc(OC)c(OC)cc3c2)cc1OC`, the growth was 44.7%.

Take `COc1ccc(C2NC(=O)c3cc4c(cc3N2)OCO4)cc1` (stereo not given): the growth was -42% (active).

On to `CC1(C)C(O)NC(Cl)=C(C#N)C1(C#N)C#N` (stereo not given), for which the growth is 114%.

For the compound `Oc1ccc2ccccc2c1CN1CCOCC1`, the growth is 105%.

On to `CC(C)[C@H]1CC[C@H]2[C@@H](CC[C@H]3[C@](C)(CN)CCC[C@]23C)C1`, for which the growth is 71.8%.

Turning to `Cc1cc(N2CCSCC2)nc(NC2CCCC(Nc3ccnc4cc(Cl)ccc34)C2)n1` (stereo not given), the growth is -68.7% (active).

In the case of `CC(CCC(=O)O)(NC(=O)c1ccc([N+](=O)[O-])cc1)C(=O)O` (stereo not given), the growth is 94.9%.

As for `ClC(Cl)c1nc(-c2ccccc2)n2nc(-c3ccccc3)cc2n1`, the growth is -7.03% (active).

For the compound `CCCCCN1CCN(C(CC(=O)c2ccccc2)C(=O)c2ccccc2)CC1` (stereo not given), the growth is 60.4%.

Regarding `NC(=O)c1ccc(-c2cccc3c(=O)nc(N4CCOCC4)oc23)cc1`, the growth is 97.5%.

As to `CCOC(=O)C1=C(C)N=c2s/c(=C\c3ccccc3O)c(=O)n2C1c1ccc(OC)c2ccccc12` (stereo not given), the growth was -48.6% (active).
